These results are taken from PubChem BioAssay (EPA / NIEHS).

The term AC50 denotes the concentration at which the activity in the assay is half-maximal.

Inconclusive results are not listed. Active and inactive are the calls of the source. Rule for the calls, unless noted: active = hit-call score of the fitted dose curve at least 0.9, where 1 is the maximum; inactive = score below 0.9.

Read-out in experiment [1]: NAD(P)H dehydrogenase [quinone] 1 (NQO1), NQO1 (gene 1728)
In words: LTEA_HepaRG_NQO1: Life Technologies and Expression Analysis (LTEA) Assay for NAD(P)H dehydrogenase [quinone] 1 (NQO1) using HepaRG (AID 2283526). Conditions: mRNA level, 48 h; actives raise or lower the signal. Summed up: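 In this assay, gene expression is read by qRT-PCR after 48 h exposure of HepaRG cells to eight concentrations (max 100 uM, half-log) in 0.5% DMSO. Each chemical runs in duplicate, and activity is scored relative to vehicle.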

Read-out in experiment [2]: Nuclear factor erythroid 2-related factor 2 (Homo sapiens) (UniProt Q16236)
Nature of the experiment: LTEA_HepaRG_NFE2L2: Life Technologies and Expression Analysis (LTEA) Assay for Nuclear factor erythroid 2-related factor 2 (NFE2L2) Transcription Factor using HepaRG (AID 2283527). Conditions: mRNA level, 48 h; actives raise or lower the signal. A digest of the protocol:
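HepaRG, 48 h dosing, 8-pt half-log series from 100 uM in 0.5% DMSO, duplicates. Read-out: NFE2L2 mRNA by qRT-PCR (ACTB/GAPDH/POLR2A normalization). Bidirectional curve fit vs DMSO baseline.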

Read-out in experiment [3]: Signal transducer and activator of transcription 3 (Homo sapiens) (UniProt P40763)
Nature of the experiment: LTEA_HepaRG_STAT3: Life Technologies and Expression Analysis (LTEA) Assay for Signal transducer and activator of transcription (STAT3) using HepaRG (AID 2283529). To be noted: mRNA level, 48 h; actives raise or lower the signal. Summed up:
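HepaRG, 48 h exposure, 8-pt half-log series (top 100 uM), 0.5% DMSO vehicle, duplicates. Readout: STAT3 transcript by Fluidigm qRT-PCR, housekeeping-normalized; bidirectional fit vs DMSO baseline.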

Read-out in experiment [4]: solute carrier (SLCO1B1), SLCO1B1 (gene 10599)
Nature of the experiment: LTEA_HepaRG_SLCO1B1: Life Technologies and Expression Analysis (LTEA) Assay for solute carrier (SLCO1B1) using HepaRG (AID 2283530). Conditions: mRNA level, 48 h; actives raise or lower the signal. A digest of the protocol: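 HepaRG, serum-free induction medium, 48 h dosing, 8-pt half-log from 100 uM, 0.5% DMSO vehicle, duplicates. Readout: SLCO1B1 mRNA, qRT-PCR, ACTB/GAPDH/POLR2A normalization; up or down fit vs DMSO.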

Read-out in experiment [5]: sulfotransferase 2A1 (SULT2A1), SULT2A1 (gene 6822)
Nature of the experiment: LTEA_HepaRG_SULT2A1: Life Technologies and Expression Analysis (LTEA) Assay for sulfotransferase 2A1 (SULT2A1) using HepaRG (AID 2283531). Conditions: mRNA level, 48 h; actives raise or lower the signal. A digest of the protocol:
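Transcript levels of SULT2A1, quantified by qRT-PCR and normalized to three housekeeping genes, serve as the readout. Human HepaRG cultures receive test chemicals for 48 h at up to 100 uM in half-log steps, with 0.5% DMSO vehicle.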

Read-out in experiment [6]: Transforming Growth Factor (TGFA), TGFA (gene 7039)
Nature of the experiment: LTEA_HepaRG_TGFA: Life Technologies and Expression Analysis (LTEA) Assay for Transforming Growth Factor (TGFA) using HepaRG (AID 2283532). Conditions: mRNA level, 48 h; actives raise or lower the signal. Summed up: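 qRT-PCR read-out of TGFA transcript, normalized to three housekeeping genes, fitted bidirectionally against 0.5% DMSO baseline. Human HepaRG cultures received chemicals for 48 h at eight half-log concentrations, top 100 uM.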

Read-out in experiment [7]: Transforming Growth Factor (TGFB1), TGFB1 (gene 7040)
Nature of the experiment: LTEA_HepaRG_TGFB1: Life Technologies and Expression Analysis (LTEA) Assay for Transforming Growth Factor (TGFB1) Transporter using HepaRG (AID 2283533). Conditions: mRNA level, 48 h; actives raise or lower the signal. A digest of the protocol: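 HepaRG, 48 h post-plating, switched to serum-free induction medium; chemicals 100 uM top, half-log, 8 pts, 0.5% DMSO, dup; 48 h exposure; RNA → Fluidigm TaqMan qRT-PCR; norm ACTB/GAPDH/POLR2A; bidirectional fit vs DMSO.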

Read-out in the next experiment: TIMP1, TIMP1 (gene 7076)
In words: LTEA_HepaRG_TIMP1: Life Technologies and Expression Analysis (LTEA) Assay for TIMP1 using HepaRG (AID 2283534). To be noted: mRNA level, 48 h; actives raise or lower the signal. A digest of the protocol: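 Readout is TIMP1 mRNA level measured by qRT-PCR and normalized to three housekeeping genes. Human HepaRG cells were treated for 48 h in duplicate at eight concentrations up to 100 uM (0.5% DMSO); gain or loss fitted against DMSO.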

Read-out in experiment [8]: Tumor necrosis factor receptor 1 (TNFRSF1A), TNFRSF1A (gene 7132)
Nature of the experiment: LTEA_HepaRG_TNFRSF1A: Life Technologies and Expression Analysis (LTEA) Assay for Tumor necrosis factor receptor 1 (TNFRSF1A) using HepaRG (AID 2283535). Conditions: mRNA level, 48 h; actives raise or lower the signal. A digest of the protocol:
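Read-out is TNFRSF1A transcript level by TaqMan qRT-PCR, normalized to three housekeeping genes, scored as gain or loss of signal versus 0.5% DMSO. Human HepaRG cells received test chemicals for 48 h at up to 100 uM (half-log series).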

Read-out in experiment [9]: Thyroid Hormone Responsive (THRSP), THRSP (gene 7069)
In words: LTEA_HepaRG_THRSP: Life Technologies and Expression Analysis (LTEA) Assay for Thyroid Hormone Responsive (THRSP) using HepaRG (AID 2283536). Conditions: mRNA level, 48 h; actives raise or lower the signal. A digest of the protocol:
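qRT-PCR read-out (Fluidigm TaqMan), housekeeping-normalized (ACTB/GAPDH/POLR2A). HepaRG, 48 h chemical exposure, 8-pt half-log series from 100 uM in 0.5% DMSO, duplicates. Bidirectional curve fit vs 0.5% DMSO baseline.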

Read-out in experiment [10]: Cellular tumor antigen p53 (Homo sapiens) (UniProt P04637)
Nature of the experiment: LTEA_HepaRG_TP53: Life Technologies and Expression Analysis (LTEA) Assay for Tumor Protein P53 (TP53) using HepaRG (AID 2283537). Conditions: mRNA level, 48 h; actives raise or lower the signal. A digest of the protocol: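 TP53 transcript measured by qRT-PCR, normalized to three housekeeping genes, after 48 h treatment of human HepaRG cultures with chemicals from 100 uM downward in half-log steps (0.5% DMSO vehicle, serum-free induction medium). Up- or down-regulation fitted against DMSO.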

Read-out in experiment [11]: UDP glucuronosyltransferase (UGT1A1), UGT1A1 (gene 54658)
In words: LTEA_HepaRG_UGT1A1: Life Technologies and Expression Analysis (LTEA) Assay for UDP glucuronosyltransferase (UGT1A1) using HepaRG (AID 2283538). To be noted: mRNA level, 48 h; actives raise or lower the signal. A digest of the protocol: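 mRNA induction or loss of UGT1A1, by TaqMan qRT-PCR, in duplicate HepaRG wells after 48 h exposure to half-log dilutions topping at 100 uM; DMSO (0.5%) served as baseline.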

Read-out in experiment [12]: UDP glucuronosyltransferase (UGT1A6), UGT1A6 (gene 54578)
In words: LTEA_HepaRG_UGT1A6: Life Technologies and Expression Analysis (LTEA) Assay for UDP glucuronosyltransferase (UGT1A6) using HepaRG (AID 2283539). To be noted: mRNA level, 48 h; actives raise or lower the signal. A digest of the protocol:
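HepaRG, 48 h post-plating switch to serum-free induction medium; chemical 48 h, 100 uM top, half-log x8, duplicate, 0.5% DMSO. Phenobarbital 1mM induction control. UGT1A6 mRNA by TaqMan qRT-PCR; gain/loss fit vs DMSO.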

Read-out in experiment [13]: X-box binding protein 1 (XBP1), XBP1 (gene 7494)
In words: LTEA_HepaRG_XBP1: Life Technologies and Expression Analysis (LTEA) Assay for X-box binding protein 1 (XBP1) using HepaRG (AID 2283540). Conditions: mRNA level, 48 h; actives raise or lower the signal. Summed up:
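Transcript levels of XBP1, measured by qRT-PCR and normalised to three housekeeping genes, were fitted bidirectionally relative to 0.5% DMSO controls. Human HepaRG cells received eight-point half-log dilutions from 100 uM for 48 h.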

Experiment [14] in a line: LTEA_HepaRG_LDH_cytotoxicity: Cytotoxicity Assessment in the Life Technologies and Expression Analysis (LTEA) Assay (AID 2283563; active = hit-call score of the fitted dose curve at least 0.9, where 1 is the maximum;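 for AC50: LDH activity released into spent culture medium as a marker of cell death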). A digest of the protocol:
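Cells were thawed and plated for 48 h. Medium was then replaced with serum-free induction medium. Chemicals (8 half-log points, maximum 100 uM, 0.5% DMSO) were added in duplicate for 48 h, after which spent medium was assayed for LDH.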

The nature of experiment [15]: TOX21_p53_BLA_p2_viability: Viability Assessment in the Tox21 HCT-116 p53 Agonism Beta-lactamase Assay, Phase 2 (AID 2283591; active = hit-call score of the fitted dose curve at least 0.9, where 1 is the maximum;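 note: compound exposure lasted 16 h at 37 °C; actives lower the ATP signal meaning cytotoxicity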). Summed up: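 HCT116 p53-bla cells, 4000/well, dosed after 5 h plating (217-fold dilution of DMSO stocks) and incubated 16 h at 37C. Viability taken as cellular ATP by CellTiter-Glo luminescence after 30 min RT; signal loss marks cytotoxicity.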

The target in experiment [16] is Cellular tumor antigen p53 (Homo sapiens) (UniProt P04637). Nature of the experiment: TOX21_p53_BLA_p2_ratio: Tox21 HCT-116 p53 Agonism Beta-lactamase Assay, Ratio, Phase 2 (AID 2283592; active = hit-call score of the fitted dose curve at least 0.9, where 1 is the maximum). A digest of the protocol:
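Plated HCT116 p53-bla cells (4000/well) received compound after 5 h, then 16 h at 37C/5% CO2. CCF4-AM added, 2 h RT. Ratio of 460 to 530 nm emission taken as the p53 reporter signal.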

Experiment [17] is described as follows: TOX21_p53_BLA_p3_viability: Viability Assessment in the Tox21 HCT-116 p53 Agonism Beta-lactamase Assay, Phase 3 (AID 2283593; active = hit-call score of the fitted dose curve at least 0.9, where 1 is the maximum;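 note: cells exposed to compound for 16 h before reading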). A digest of the protocol: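 HCT116 cells, 4000/well, dosed 5 h after plating by pin transfer (217-fold dilution from DMSO stock) and incubated 16 h at 37C, 5% CO2. Viability read as ATP luminescence with CellTiter-Glo after 30 min at room temperature.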

Read-out in experiment [18]: succinate dehydrogenase complex iron sulfur subunit B (SDHB), SDHB (gene 6390)
Nature of the experiment: LTEA_HepaRG_SDHB: Life Technologies and Expression Analysis (LTEA) Assay for succinate dehydrogenase complex iron sulfur subunit B (SDHB) using HepaRG (AID 2283528). To be noted: mRNA level, 48 h; actives raise or lower the signal. A digest of the protocol:
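SDHB transcript level read by TaqMan qRT-PCR, housekeeping-normalised (ACTB, GAPDH, POLR2A), after 48 h chemical treatment of plated HepaRG cells; eight concentrations top 100 uM, half-log steps, 0.5% DMSO, duplicates; fitted both directions against DMSO.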

A short description of experiment [19]: ATG_XTT_Cytotoxicity: Cytotoxicity Assessment in the Attagene TRANS-FACTORIAL HepG2 Assay (AID 2283584; active = hit-call score of the fitted dose curve at least 0.9, where 1 is the maximum;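 for AC50: cells exposed to compound for 24 h before reading; active means loss of viability signal versus DMSO baseline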). Summed up: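 Cells: human HepG2, transiently transfected with MRTU reporter constructs. Exposure 24 h. Readout: XTT, cell number. Baseline/neg ctrl DMSO; loss-of-signal scored.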

Signal transducer and activator of transcription 3 (Homo sapiens), sequence (P40763 whole entry, looked up): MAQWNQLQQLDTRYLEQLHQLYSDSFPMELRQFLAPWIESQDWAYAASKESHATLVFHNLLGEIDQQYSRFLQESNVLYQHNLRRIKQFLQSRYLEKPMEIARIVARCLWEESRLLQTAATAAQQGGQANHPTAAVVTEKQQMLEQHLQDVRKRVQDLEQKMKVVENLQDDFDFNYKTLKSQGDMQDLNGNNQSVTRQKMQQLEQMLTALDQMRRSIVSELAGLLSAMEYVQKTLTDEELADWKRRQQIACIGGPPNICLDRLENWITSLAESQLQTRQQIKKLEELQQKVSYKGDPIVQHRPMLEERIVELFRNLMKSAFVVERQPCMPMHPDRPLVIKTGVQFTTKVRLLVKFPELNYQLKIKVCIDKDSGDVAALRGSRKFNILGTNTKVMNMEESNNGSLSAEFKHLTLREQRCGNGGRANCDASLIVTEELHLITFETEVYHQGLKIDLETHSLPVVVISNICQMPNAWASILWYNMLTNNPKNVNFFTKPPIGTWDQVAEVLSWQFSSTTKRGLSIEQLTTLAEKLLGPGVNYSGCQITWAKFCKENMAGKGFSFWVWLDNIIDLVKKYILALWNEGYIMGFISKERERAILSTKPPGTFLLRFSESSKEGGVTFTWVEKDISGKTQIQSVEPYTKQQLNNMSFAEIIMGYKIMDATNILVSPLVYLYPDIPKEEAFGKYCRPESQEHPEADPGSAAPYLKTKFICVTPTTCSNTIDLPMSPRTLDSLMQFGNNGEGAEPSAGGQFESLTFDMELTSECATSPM
Cellular tumor antigen p53 (Homo sapiens), sequence (P04637 whole entry, looked up): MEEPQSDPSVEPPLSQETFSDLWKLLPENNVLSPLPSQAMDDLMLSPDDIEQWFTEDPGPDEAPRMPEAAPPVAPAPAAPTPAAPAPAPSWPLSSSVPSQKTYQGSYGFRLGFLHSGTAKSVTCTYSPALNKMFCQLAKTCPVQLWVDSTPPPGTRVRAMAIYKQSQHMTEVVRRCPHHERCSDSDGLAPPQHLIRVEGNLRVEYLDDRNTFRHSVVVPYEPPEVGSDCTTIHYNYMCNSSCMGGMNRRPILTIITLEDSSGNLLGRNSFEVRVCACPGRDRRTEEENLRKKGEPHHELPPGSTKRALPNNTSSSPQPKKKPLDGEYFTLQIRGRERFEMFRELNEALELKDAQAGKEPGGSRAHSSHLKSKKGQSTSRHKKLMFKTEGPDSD
Nuclear factor erythroid 2-related factor 2 (Homo sapiens), sequence (Q16236 whole entry, looked up): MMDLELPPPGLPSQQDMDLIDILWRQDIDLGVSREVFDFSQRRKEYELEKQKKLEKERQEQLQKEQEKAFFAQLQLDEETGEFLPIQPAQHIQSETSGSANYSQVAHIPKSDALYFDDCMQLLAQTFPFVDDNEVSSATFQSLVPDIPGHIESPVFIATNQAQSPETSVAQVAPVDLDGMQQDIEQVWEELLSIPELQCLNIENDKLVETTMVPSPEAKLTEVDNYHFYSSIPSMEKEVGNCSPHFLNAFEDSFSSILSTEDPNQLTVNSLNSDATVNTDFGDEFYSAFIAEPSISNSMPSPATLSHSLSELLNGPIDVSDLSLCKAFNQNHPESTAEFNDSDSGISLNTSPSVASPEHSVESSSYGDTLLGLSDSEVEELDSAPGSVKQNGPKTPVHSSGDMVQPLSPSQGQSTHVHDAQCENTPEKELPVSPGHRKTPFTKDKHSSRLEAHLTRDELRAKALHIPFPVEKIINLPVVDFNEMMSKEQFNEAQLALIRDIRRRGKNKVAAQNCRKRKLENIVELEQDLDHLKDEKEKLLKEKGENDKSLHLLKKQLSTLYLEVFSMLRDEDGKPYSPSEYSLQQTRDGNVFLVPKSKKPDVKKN

Regarding `CSC1=N[C@@](C)(c2ccccc2)C(=O)N1Nc1ccccc1`, the outcome in experiment [1] is “inactive”; in experiment [7], “inactive”; with TIMP1, TIMP1 (gene 7076), “inactive”; in [8], “inactive”; in experiment [13] it was “inactive”; in [15], “inactive”. Moreover, the result in experiment [16] and in [17] was inactive. Also, the AC50 in experiment [2] is 68.6 µM (active); in experiment [3], 9.92 µM (active); in experiment [4], 35.7 µM (active); in experiment [5], 34.9 µM (active); in [6] it was 29.7 µM (active); in experiment [9], 71.4 µM (active). The AC50 in [10] was 28.4 µM (active); in experiment [11], 32.1 µM (active); in experiment [12], 33.2 µM (active); in experiment [14], 32.4 µM (active).
With `CCOP(=S)(OCC)SCCSCC`, the compound was called inactive in [1], in experiment [2], in experiment [18], in [5], in experiment [6] and in [7]. Also, the outcome is “inactive” in the experiment with TIMP1, TIMP1 (gene 7076); “inactive” in experiment [8]; “inactive” in [9]; “inactive” in experiment [10]; “inactive” in experiment [11]; “inactive” in experiment [12]. Also, the result in experiment [13], in experiment [15] and in [16] was inactive.
Take `Nc1c(Cl)cc([N+](=O)[O-])cc1Cl`: the call in experiment [1], in experiment [2], in experiment [6], in [7], in [13] and in experiment [14] was inactive. The compound was called inactive in experiment [19]. The AC50 in experiment [18] was 50 µM (active); in experiment [3] it was 25 µM (active); in [5], 50 µM (active); with TIMP1, TIMP1 (gene 7076), 74 µM (active); in experiment [8] it was 74.1 µM (active); in experiment [9], 42.3 µM (active). Besides, the AC50 in experiment [11] is 11.4 µM (active); in experiment [12] it was 78.1 µM (active).
Consider `O=[N+]([O-])c1cc(C(F)(F)F)c(Cl)c([N+](=O)[O-])c1Nc1ncc(C(F)(F)F)cc1Cl`, for which the outcome in [1] is “inactive”; in experiment [2], “inactive”; in experiment [18], “inactive”; in experiment [3] it was “inactive”; in [6], “inactive”; in the experiment with TIMP1, TIMP1 (gene 7076), “inactive”. The compound was called inactive in experiment [8] and in experiment [13]. Moreover, the AC50 in experiment [5] is 50 µM (active); in experiment [7] it was 79.7 µM (active); in experiment [9], 23.9 µM (active); in [11], 79.5 µM (active); in experiment [12], 73.6 µM (active); in experiment [14] it was 48.4 µM (active). Moreover, the AC50 in experiment [19] was 38.8 µM (active).
